Records with an inconclusive call do not appear. Calls of active or inactive are those of the source. The call rests on the fitted dose curve; in most records, active means well fitted curve in the direction sought with a large enough effect; inconclusive means small, poorly fitted or top-dose-only effect, or another doubt; inactive means no such curve, though single readings can be large; an effect the other way counts as inactive or inconclusive.
What was measured:
[1] = qHTS of pediatric cancer cell lines to identify multiple opportunities for drug repurposing: Primary screen for SK-N-MC cells (AID 1347093); further: series mostly up to about 46 µM
In short: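 Metabolically active cells were quantified by ATP-dependent luminescence (CellTiter-Glo, 15 min at room temperature) following 48 h treatment. Cells had been plated at 500-1,000 per well and settled for 5 h beforehand.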

[2] = qHTS of pediatric cancer cell lines to identify multiple opportunities for drug repurposing: Primary screen for BT-37 cells (AID 1347094); further: series mostly up to about 57 µM
In short: (§1)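 CRCs from 8- or 11-point titrations (lowest final 0.59 nM NPC, 0.78 nM MIPE). Cell viability: CellTiter-Glo after 48 h incubation, 15 min room-temperature development, luminescence imaging.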

[3] = qHTS of pediatric cancer cell lines to identify multiple opportunities for drug repurposing: Primary screen for NB-EBc1 cells (AID 1347095)
In short: as §1

[4] = qHTS of pediatric cancer cell lines to identify multiple opportunities for drug repurposing: Primary screen for U-2 OS cells (AID 1347096); further: nearly all actives have a fitted effect of over 50% in size
In short: (§2)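 Viability after 48 h compound treatment at 37C, 500-1,000 cells/well, read as ATP luminescence with CellTiter-Glo. Primary screens used 11-point (MIPE, 0.78 nM-46 µM) or 8-point (NPC, 0.59 nM-46 µM) final concentrations; follow-up screens used 11-point dilutions.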

[5] = qHTS of pediatric cancer cell lines to identify multiple opportunities for drug repurposing: Primary screen for Saos-2 cells (AID 1347097); further: nearly all actives have a fitted effect of over 40% in size
In short: as §1

[6] = qHTS of pediatric cancer cell lines to identify multiple opportunities for drug repurposing: Primary screen for NB1643 cells (AID 1347099); further: nearly all actives have a fitted effect of over 50% in size
In short: as §1

[7] = qHTS of pediatric cancer cell lines to identify multiple opportunities for drug repurposing: Primary screen for LAN-5 cells (AID 1347100)
In short: as §2

[8] = qHTS of pediatric cancer cell lines to identify multiple opportunities for drug repurposing: Primary screen for BT-12 cells (AID 1347101); further: nearly all actives have a fitted effect of over 25% in size
In short: (§3)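 Cells (500-1,000/well) rested 5 h, then received compounds for 48 h; metabolically active cells were measured by CellTiter-Glo luminescence. Final concentrations spanned up to 46 µM (MIPE, 11-point) or 0.59 nM-46 µM (NPC, 8-point) in primary screens, 11-point in follow-ups.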

[9] = qHTS of pediatric cancer cell lines to identify multiple opportunities for drug repurposing: Primary screen for Rh18 cells (AID 1347102); further: nearly all actives have a fitted effect of over 65% in size
In short: as §2

[10] = qHTS of pediatric cancer cell lines to identify multiple opportunities for drug repurposing: Primary screen for OHS-50 cells (AID 1347103); further: nearly all actives have a fitted effect of over 40% in size
In short: as §3

[11] = qHTS of pediatric cancer cell lines to identify multiple opportunities for drug repurposing: Primary screen for RD cells (AID 1347104); further: nearly all actives have a fitted effect of over 55% in size
In short: as §1

[12] = qHTS of pediatric cancer cell lines to identify multiple opportunities for drug repurposing: Primary screen for MG 63 (6-TG R) cells (AID 1347105); further: nearly all actives have a fitted effect of over 50% in size
In short: as §1

[13] = qHTS of pediatric cancer cell lines to identify multiple opportunities for drug repurposing: Primary screen for control Hh wild type fibroblast cells (AID 1347106);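 further: series mostly up to about 46 µM; a drop in luminescence marks cytotoxicity and a rise apparent proliferation; nearly all actives have a fitted effect of over 55% in size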
In short: as §2

[14] = qHTS of pediatric cancer cell lines to identify multiple opportunities for drug repurposing: Primary screen for Rh30 cells (AID 1347107); further: series mostly up to about 46 µM; nearly all actives have a fitted effect of over 75% in size
In short: as §2

[15] = qHTS of pediatric cancer cell lines to identify multiple opportunities for drug repurposing: Primary screen for Rh41 cells (AID 1347108);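 further: series mostly up to about 46 µM; luminescence drop marks cytotoxic hits; nearly all actives have a fitted effect of over 70% in size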
In short: as §1

[16] = qHTS of pediatric cancer cell lines to identify multiple opportunities for drug repurposing: Primary screen for SK-N-SH cells (AID 1347098);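 further: DMSO served as neutral control and bortezomib at 2.3 µM as positive control; nearly all actives have a fitted effect of over 65% in size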
In short: as §3

Measured: Potency

CCn1cc(C(=O)O)c(=O)c2cc3c(cc21)OCO3
not listed: [16]
inactive: all other assays above

NC(=O)c1cn(Cc2c(F)cccc2F)nn1
not listed: [11] | [14] | [16]
inactive: all other assays above

NS(=O)(=O)c1cc2c(cc1Cl)NC(C1CC3C=CC1C3)NS2(=O)=O (configuration not stated)
not listed: [14] | [16]
inactive: all other assays above

NC(=O)c1ncn([C@@H]2O[C@H](CO)[C@@H](O)[C@H]2O)c1O
not listed: [16]
inactive: all other assays above

CN(C)C/C=C(/c1ccc(Br)cc1)c1cccnc1
not listed: [10]
inactive: all other assays above

CCCNC(C)C(=O)Nc1ccccc1C (configuration not stated)
not listed: [8] | [11]
inactive: all other assays above

FC(F)(F)c1ccccc1-n1ccnc1
not listed: [14] | [16]
inactive: all other assays above

O=c1[nH]c(=O)n([C@H]2C[C@H](O)[C@@H](CO)O2)cc1Br
not listed: [11] | [16]
inactive: all other assays above

CCN1CCc2nc(N)oc2CC1
not listed: [14] | [16]
inactive: all other assays above

CN(C)[C@@H]1C(=O)C(C(N)=O)=C(O)[C@@]2(O)C(=O)C3=C(O)c4c(O)ccc(Cl)c4[C@@H](O)[C@H]3C[C@@H]12
not listed: [8] | [11] | [14]
inactive: all other assays above

CCCCOCCOCCOCc1cc2c(cc1CCC)OCO2
not listed: [10]
inactive: all other assays above

CNCCC(Oc1ccccc1OC)c1ccccc1 (configuration not stated)
not listed: [10] | [14]
inactive: all other assays above

Cc1ccc(/C(=C\CN2CCCC2)c2ccccn2)cc1
not listed: [10] | [14]
inactive: all other assays above

C[C@]12CCC(=O)C=C1CC[C@@H]1[C@@H]2C(=O)C[C@@]2(C)[C@H]1CC[C@]2(O)C(=O)CO
not listed: [14] | [16]
inactive: all other assays above

CCCCNc1ccc(C(=O)OCCN(C)C)cc1
not listed: [10] | [11]
inactive: all other assays above

CN(C)C(=O)Oc1ccc[n+](C)c1
not listed: [16]
inactive: all other assays above

Source: PubChem BioAssay (NCATS)
